Screens from PubChem BioAssay.
Most compounds without a hit are left out; they make up all but 3.2% or so of the library.
IL2 activator – IL-2 activation; 360,000 tested, 0.065% active; activation, % (series mostly up to about 46 µM); IL-2 activation reporter assay, cell-based qHTS; stimulated with anti-CD3/CD4/CD28 beads; in transgenic mouse T cells; in the data active = activation above about 50%; inconclusive = mostly about 30% to 49%
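Readout: EGFP and DsRed signals by fluorescent plate cytometry. Unstimulated transgenic mouse T cells received compound 60 min before antibody-bead stimulation, then incubated 18 h at 37 degrees C.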
Nrf2 ARE act – activates Nrf2 signaling; AID 624171; Potency, µM (series often up to 46.1 µM), most hits filed as activators; AREc32 ARE-luciferase reporter (MCF7-derived line), luminescence, 24 h; 410,000 tested, 0.31% active; note: nearly all actives have a fitted effect of over 65% in size
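Steps: seed AREc32_Fluc cells (1000/well, 5% FBS OPTI-MEM); incubate overnight at 37 deg C; add 23 nL compound; incubate 24 hr; add Steady-Glo; hold 30 min RT; read luminescence.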
A549 tox – counter-screen for Nrf2 inhibitors: cytotoxicity in A549 cells; AID 504648; 390,000 tested, 0.16% active; A549 ARE-Fluc cells, CellTiter-Fluor viability, 18-24 h; Potency, µM (doses to about 46 µM), actives largely listed as inhibitors
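A549 ARE_Fluc cells in 5% FBS OPTI-MEM were exposed to compounds in concentration-response for 18-24 h at 37 deg C. Viability was read by CellTiter-Fluor fluorescence (Ex 405/Em 525) after 30 min, before the luciferase read.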
BRCA1 expr act – activators of BRCA1 expression; MCF7-BRCA1-FFLuc reporter, luminescence, 48 h; response scale: scaled: vehicle 0%, 10 µM genistein 100%; Potency, µM (series often up to 46.1 µM), most hits filed as activators; 380,000 tested, 1.1% active; AID 624202; note: nearly all actives have a fitted effect of over 80% in size
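48 h compound treatment of MCF7-BRCA1-FFLuc cells (phenol-red free MEM, 37 °C), then 15 min with luciferase substrate and luminescence imaging.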
p53 reactivation – restores transcriptional activity of mutant p53; H1299 p53-A138V BP100-luciferase reporter, luminescence, 24 h; Potency, µM (doses to about 92.2 µM), hits mostly activators; 320,000 tested, 0.063% active; AID 504706; note: nearly all actives have a fitted effect of over 45% in size
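H1299 (p53-null), stable ts p53-A138V + BP100-Luc; 1000 cells/well, Opti-MEM/10% FBS; cpd 4 pt, 1:5; 24 h, 37 deg C, 5% CO2; detection reagent 10 min RT; luminescence.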
Nrf2 inh – Nrf2 pathway inhibition. A549 ARE-Fluc reporter, luciferase luminescence, 18-24 h. Potency, µM (highest dose often 46 µM), actives largely listed as inhibitors. 360,000 tested, 2.1% active; note: nearly all actives have a fitted effect of over 60% in size
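Concentration-response testing used A549 ARE_Fluc cells at 5000 cells/well. Following an 18-24 h compound incubation, viability was read by fluorescence (Ex 405/Em 525) and luciferase output by luminescence.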
A number is an active result; - = inactive; ? = inconclusive; . = not tested or not shown; [ ] = another dose, or the depositor's remark. Unless noted, calls come from the whole dose curve; as a rule, active = well fitted curve in the direction sought with a large enough effect; inconclusive = small, poorly fitted or top-dose-only effect, or another doubt; inactive = no such curve, though single readings can be large; an effect the other way counts as inactive or inconclusive.

SMILES	IL2 activator	Nrf2 ARE act	A549 tox	BRCA1 expr act	p53 reactivation	Nrf2 inh
Cc1cccc(C)c1Nc1c(-c2ccsc2)nc2ccccn12	.	-	-	.	.	18.4µM
CCCNC(=O)c1ccc2c(c1)C1C3CCC(C3)C1C(c1ccccc1)N2 (configuration not stated)	-	-	?	-	-	21µM
N#Cc1cccc(S(=O)(=O)N2CCN(c3ccnc4cc(Cl)ccc34)CC2)c1	-	-	-	-	-	10.3µM
Cc1cc(NC(=O)C(Cl)c2ccccc2)no1 (configuration not stated)	-	12.6µM	-	-	-	?
N/C(=N\OC(=O)c1ccco1)c1cccc([N+](=O)[O-])c1	-	14.1µM	-	-	-	?
Nc1nc(=O)n(C2CCC(CO)O2)cc1F (configuration not stated)	-	.	.	.	.	.
COc1ccccc1OCC(=O)N(Cc1ccc(N(C)C)cc1)CC1CCCO1 (configuration not stated)	.	-	-	.	.	-
CCOC(=O)c1ccc(CN(Cc2ccccc2)S(=O)(=O)c2ccc(C)cc2)cc1	.	-	-	.	.	.
Cc1nc2ccc(S(=O)(=O)N3CCN(S(=O)(=O)c4c(F)cccc4F)CC3)cc2s1	.	.	-	.	.	-
COc1cc(CCC(=O)Nc2ccc(C)c(S(=O)(=O)N(C)C)c2)cc(OC)c1OC	-	-	-	-	-	23µM
Cc1cc(C)c(C)c(S(=O)(=O)N2CCC(C(=O)N3CCN(c4ccc(F)cc4)CC3)CC2)c1C	-	-	-	-	.	?
Cn1ncc(Cl)c1C(=O)Nc1cccc(Cl)c1	-	-	-	-	-	?
CN(C(=O)c1ccc2c(Cl)c3c(nc2c1)CCC3)c1ccccc1	-	?	-	6.31µM	-	?
CC1CCC(NC(=O)N(CCCl)N=O)CC1 (configuration not stated)	-	-	-	5µM	.	-
Cc1ccc(C)c(NC(=O)Cn2c(=O)n(CCC(C)C)c(=O)c3cccnc32)c1	.	-	-	-	.	-
CCCN1C(=O)C2(c3ccccc31)c1c(oc3cc(C)c(C)cc3c1=O)C(=O)N2CCCOC (configuration not stated)	.	-	-	-	.	-
Cc1ccc(-c2nc3ncccc3n2O)cc1	-	-	-	-	-	-
COc1ccc(C(C)=O)cc1CSc1nc(NCc2ccccc2)c2ccccc2n1	.	-	23.1µM	.	.	.
COc1ccc(-c2csc(N)n2)cc1	-	-	-	10µM	?	?
COc1ccc(-c2csc(N3CCN(C(=O)c4ccccc4)CC3)n2)cc1	-	-	-	-	-	13µM
O=c1cc(-c2ccc3c(c2)OCO3)oc2ccccc12	-	-	-	-	?	-
Cc1ccc(NC(=O)C(Cc2ccccc2)NS(=O)(=O)c2cccs2)cc1Cl (configuration not stated)	.	-	-	-	.	-[9.27 µM]
CC(C(=O)Nc1ccccc1)c1ccc(-c2ccccc2)c(F)c1 (configuration not stated)	-	-	-	-	-	10.3µM
Cc1cc(NC(=O)c2cccc(Oc3ccccc3)c2)n[nH]1	-	-	-	11µM	-	?
O=C(CSc1ccccc1)N1CCc2ccccc21	-	-	-	?	?	.
SMILES	IL2 activator	Nrf2 ARE act	A549 tox	BRCA1 expr act	p53 reactivation	Nrf2 inh
Cc1ccc(-c2nc3ccccc3[nH]2)cc1NC(=O)c1ccco1	-	-	-	-	-	-
COc1cccc(CNC(=O)c2nn(-c3ccccc3Cl)nc2CO)c1	.	-	-	.	.	-
O=C(/C=C/c1ccccc1)Nc1cccnc1Cl	-	-	-	10µM	-	?
O=C(NCCC1CCCC1)c1cccs1	-	-	-	11.2µM	.	?
CC(=O)Nc1ccc(S(=O)(=O)O)c2cc(S(=O)(=O)O)c(N=Nc3ccc(N=Nc4ccc(S(=O)(=O)O)cc4)c4ccc(S(=O)(=O)O)cc34)c(O)c12	.	.	.	-	.	.
O=C(c1ccc(F)cc1)c1cc2ccccc2o1	-	-	.	11.2µM	?	?
COc1ccccc1Oc1ccc2c(c1)C(=O)N(c1cccc3ncccc13)C2=O	-	-	-	-	-	16µM
COc1ccc(-n2nc(C(=O)N3CCN(c4cccc(C(F)(F)F)c4)CC3)c3c4ccccc4n(C)c3c2=O)cc1Cl	.	-	-	.	.	-
COc1ccc(-c2cc(=O)[nH]c3ccccc23)cc1	-	-	-	-	-	-
COc1ccc(OC)c(-c2csc(NC(=O)c3ccc(F)cc3)n2)c1	-	-	-	-	-	18.4µM
S=C(NCc1ccc(Cl)cc1)Nc1ccccc1	-	-	-	-	-	-
CCc1ccc(S(=O)(=O)c2nnn3c2nc(N(CC)Cc2ccccc2)c2cc(Cl)ccc23)cc1	.	-	-	.	.	?
COc1cc(OC)c(NC(=O)Nc2ccc3c(c2)N(C)C(=O)c2ccccc2S3)cc1Cl	.	-	-	.	.	21µM
COc1ccc(C(=O)Cn2cnc3ccccc3c2=O)cc1	-	-	-	?	?	?
Cc1cc(/C=C2/SC(=S)N(c3cccc(C(F)(F)F)c3)C2=O)c(C)n1-c1cccnc1	-	-	?	-	.	5.8µM
COc1ccc(CCNC(=O)C(=O)NCC(c2ccc3c(c2)OCO3)N2CCOCC2)cc1OC (configuration not stated)	.	-	-	.	.	.
CC(=O)C1=C(C)OC(N)=C(C#N)C1c1cc([N+](=O)[O-])ccc1Cl (configuration not stated)	-	12.6µM	-	-	-	-
CC1(C)Cc2c(cnn2-c2ccc(F)cc2)C(NC(=O)c2ccco2)C1 (configuration not stated)	-	-	-	-	-	-
Cc1ccc(C(=O)c2oc3ccccc3c2NC(=O)c2nc(S(C)(=O)=O)ncc2Cl)cc1F	.	-	-	.	.	-
CC(C)c1ccc(/C=C/C(=O)Nc2ccc(CN3CCOCC3)cc2)cc1	-	-	?	-	-	23.1µM
CC(C)CN(CCCNC(=O)c1cn(C)c2ccc(S(=O)(=O)N(C)C3CCCCC3)cc2c1=O)CC(C)C	.	-	-	.	.	-
CCCCn1c(-c2nonc2N)nc2ccccc21	-	-	-	-	-	14.6µM
CCSc1nn(CC(=O)Nc2cccc(Cl)c2)c(N)c1S(=O)(=O)c1ccc(OC)cc1	.	-	?	-	.	18.4µM
O=C(O)c1ccc(Nc2ncc([N+](=O)[O-])cc2[N+](=O)[O-])cc1	-	-	18µM	-	-	-
O=C(Nc1ccc(S(=O)(=O)NC2CCCCC2)cc1)c1ccc(Br)o1	-	-	-	-	-	14.6µM
COc1cc(OC)c(OC)cc1/C=N/Nc1nc2ccccc2[nH]1	-	-	-	-	-	-
